High-throughput results: PubChem BioAssay, Buhrlage Lab, Dana-Farber Cancer Institute and Novartis Institutes for BioMedical Research (Cambridge, Mass)
USP17 block – blocks human USP17 ubiquitin-rhodamine cleavage; hit rate 6.5% among 47,000; purified USP17, Ub-rhodamine cleavage fluorescence, 3 h; A8MUK1; inhibition, % at 50 µM
USP30 block – human USP30 deubiquitinase inhibition. purified USP30, Ub-rhodamine cleavage fluorescence. hit rate 5.3% among 47,000. Q70CQ3. inhibition, % at 25 µM
USP28 inh – blocks human USP28 ubiquitin-rhodamine cleavage; inhibition, % at 25 µM; hit rate 3% among 47,000; purified USP28, Ub-rhodamine cleavage fluorescence, 30 min
USP8 inh – inhibitors of human USP8 deubiquitinase | hit rate 4.2% among 47,000 | P40818 | inhibition, % at 20 µM | purified USP8, Ub-rhodamine cleavage fluorescence, 30 min
Numbers without * were called inactive; i = inactive; . = no result given. A selection: hits, their analogues and other compounds. The true share with any hit is near 14%. No stated cut-off is given here; in the data, active means inhibition above about 30%; inactive means the rest.

SMILES	USP17 block	USP30 block	USP28 inh	USP8 inh
Cc1ncsc1CN1CCCC(C)(c2nc(C)c3c(n2)NC(=O)C3)C1 (stereo not given)	-21.2	-83.7	-27.4	4.6
CC(=O)c1cnc(-c2ccccn2)s1	3.3	-25.6	-0.1	43.5*
O=C(Cn1cnc(-c2noc(-c3ccc(F)cc3)n2)c1)NC1CCCCC1	26.0	28.7	10.9	52.4*
COCCn1c(C)cc(C(=O)c2sc(-c3c(N)n(C)c(=O)n(C)c3=O)nc2-c2ccccc2)c1C	34.9*	27.4	22.5	27.3
Cc1ccc(CNC(=O)CCn2cnc3c(-c4ccccc4)noc3c2=O)cc1	14.1	27.8	5.9	-2.7
CCOc1ccc(C(C)Nc2nc(C(F)(F)F)nc3ccccc23)cc1OCC (stereo not given)	7.1	-0.4	0.0	2.7
Cn1c(C(=O)N2CCCC(c3ncc(Cc4ccc(F)cc4)o3)C2)cc(=O)n(C)c1=O (stereo not given)	4.4	14.4	3.9	1.5
Cc1noc(-c2cccn(Cc3cc(=O)n4ccccc4n3)c2=O)n1	0.5	-1.4	1.7	9.7
CCOc1ccccc1C1CC(=O)Nc2ccc3ccccc3c21 (stereo not given)	5.0	10.1	5.0	12.3
C[C@@H]1CO[C@@H]2C3=C(C(=O)C=CC3=O)[C@H]3OC(=O)[C@@H]4CCC5[C@@H]1CCC52C34 (stereo not given in full)	80.5*	59.1*	61.9*	34.0*
CN1CCCN(C(=O)NC2CCCC2)CC1	1.5	7.3	-9.9	2.8
CCCCNc1ncnc2c1sc1nc(CCC)c3c(c12)CCC3	53.6*	.	.	-4.1
CC(=O)c1c(O)c2ccccc2n(Cc2ccccc2)c1=O	-32.2	-76.7	-19.8	36.0*
Cc1ccc(N=Cc2sc(O)c3ccccc23)c(C)c1	-178.4	i	-242.9	-292.1
COc1ccc(NC(=O)C2[C@@H]3C(=O)N(c4ccc5c(c4)OCO5)C(=O)[C@@H]3[C@H]3c4ccccc4C=CN23)cc1 (stereo not given in full)	4.7	-179.4	8.0	55.4*
CCN(Cc1ccccc1)S(=O)(=O)c1ccc(C(=O)Nc2ccc(S(N)(=O)=O)cc2)cc1	32.6*	-2.6	5.4	0.7
O=C(COC(=O)c1ccccc1F)Nc1ccc2[nH]c(=O)[nH]c2c1	17.9	17.6	36.6*	4.9
O=C(c1cc2c(=O)n3ccccc3nc2n1Cc1ccccc1)N1CCCCCC1	-9.5	-15.3	-9.8	-2.6
CN(Cc1ccccc1)S(=O)(=O)c1ccc(C(=O)Nc2ccc3c(c2)OCO3)cc1	6.2	18.7	6.4	3.2
CCCn1c(NC(=O)c2cccnc2)nc2ccccc21	16.8	-5.1	31.4*	3.0
Cn1nc(-c2ccccc2F)c2cc(C(=O)NCCc3ccc(S(N)(=O)=O)cc3)sc21	10.0	31.9*	21.8	33.5*
CC(C)c1nc2sc3c(NCCCN4CCOCC4)ncnc3c2c2c1CCC2	-10.6	-42.6	47.9*	0.7
CC(=O)N1CCc2cc(S(=O)(=O)NCCC(=O)Nc3ccc(C)cc3C)ccc21	17.4	27.8	14.6	18.8
CC(C)NS(=O)(=O)c1ccc(OCC(=O)N2CCC(Cc3ccccc3)CC2)cc1	5.7	32.3*	78.6*	6.9
Nc1c(-c2nc(-c3ccc4c(c3)OCO4)cs2)nnn1-c1ccccc1	64.9*	15.3	7.3	33.6*
SMILES	USP17 block	USP30 block	USP28 inh	USP8 inh
CC(C)(C)c1ccc(S(=O)(=O)Nc2ccc3c(c2)CC(=O)N3)cc1	4.0	.	.	2.5
O=C(COC(=O)c1sc2ccccc2c1Cl)Nc1ccc(F)cc1	2.3	24.7	7.7	8.1
C/C=C1/C2=CCCN3C(=O)O[C@H]([C@H]1O)[C@H]23	72.2*	13.6	69.1*	8.1
O=C(Cn1c(CSc2ccccc2)nc2ccccc21)Nc1ccccc1F	-4.5	16.0	64.5*	50.5*
CN1C[C@H]2CCN(C(=O)COc3ccccc3)CC[C@H]2S1(=O)=O	-5.2	1.5	-6.2	-55.3
COc1ccc(CCN2CC(=O)N3C(C)c4[nH]c5ccccc5c4C[C@@H]3C2=O)cc1OC (stereo not given in full)	10.3	15.6	4.2	17.6
CNC(=O)c1cnn2c(C3CCCN3C(=O)c3cnc4ccccc4c3)ccnc12 (stereo not given)	-7.3	-12.4	5.4	-52.4
Cn1cc(S(=O)(=O)N2CCCCCC2)cc1C(=O)Nc1ccc(F)cc1	49.5*	14.6	3.3	10.5
